These results are taken from PubChem BioAssay (NCATS).

Records with an inconclusive call do not appear. A call without a number means that no potency is given here. Unmarked numbers belong to inactive results. Calls of active or inactive are those of the source. Calls follow the shape of the dose curve; as a rule, active = well fitted cell-killing curve with a large enough effect; inconclusive = small, poorly fitted or top-dose-only effect; inactive = no such curve, though single readings can be large or run the other way.

This assay can be described thus: qHTS of pediatric cancer cell lines to identify multiple opportunities for drug repurposing: Primary screen for Rh41 cells (AID 1347108).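 Also: luminescence drop marks cytotoxic hits; nearly all actives have a fitted effect of over 70% in size.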 The conditions noted are these: Rh41 rhabdomyosarcoma viability, CellTiter-Glo luminescence, 48 h; series mostly up to 46 µM. From the text:
Drug repurposing or repositioning has been offered as a strategy for drug development in oncology programs. This approach has special potential for childhood cancers and other rare or orphan diseases, where the expected return on new drug development has been a disincentive to pharmaceuticals. […] In this project we exploit the poly-pharmacology of drugs to discover new indications via phenotypic screening of a panel of 19 well-characterized cell lines derived from solid tumors seen in children and adolescents. The goal is to identify approved drugs with previously unrecognized anticancer properties that has the potential to reveal new mechanisms and biological processes involved in carcinogenesis or drug resistance. We employed a titration-based paradigm (quantitative high-throughput screening or qHTS), where all compounds were tested at multiple concentrations for their effect on cell viability. Concentration-response curves (CRCs) were derived directly from the primary screen, and both potency and efficacy values were used to identify compounds with robust bioactivity profiles. We screened the NIH Chemical Genomics Center (NCGC) Pharmaceutical Collection (NPC) and Mechanism Interrogation Plate (MIPE) small molecule collections of approved and investigational compounds against these cell lines; and measured metabolically active cells after 48 hours of compound treatment as a proxy for cell viability. […] Assay Submitter: Nathalia J. Martinez, National Center for Advancing Translational Sciences, National Institutes of Health, Rockville, MD, USA; email: natalia.martinez@nih.gov Shen, M et al. Quantitative high-throughput phenotypic screening of pediatric cancer cell lines identifies multiple opportunities for drug repurposing. Oncotarget 2017 Dec 19;9(4):4758-4772. PMID 29435139.
The cells were obtained from University of North Carolina (UNC), Pediatric Preclinical Testing Program (PPT), and Coriell Institute (CI). qHTS cell viability assay: Cells were assayed in growth media at a density of 500-1,000 cells/well. Five microliters of cells were dispensed into 1,536-well, white, solid-bottom, TC-treated plates (Greiner Bio One) using a multidrop dispenser and incubated at 37 degrees C, 5% CO2, under a humidified atmosphere for 5 hours. Twenty-three nanoliters of compounds and controls (neutral control DMSO or positive control bortezomib at final concentration of 2.3 µM) were subsequently transferred by Kalypsys pintool. For primary screens, the MIPE collection was tested at 11-point dilutions (final concentrations range from 0.78 nM to 46 µM) and the NPC collection at 8-point dilutions (final concentrations range from 0.59 nM to 46 µM). Compounds tested in follow-up screens were assayed at 11-point dilutions. Cells were incubated for 48 hours, followed by addition of 3 µL of CellTiter-Glo (Promega). After a 15 min incubation at room temperature, samples were analyzed for luminescence intensity using a ViewLux High-throughput CCD imager equipped with clear filters.
In the case of `CN1CCN(CC(=O)N2c3ccccc3C(=O)Nc3cccnc32)CC1`, the activity change, negative = cytotoxic was 19.3% [at 4.84 µM]. Consider `C[C@]12C=CC(=O)C=C1CC[C@H]1[C@@H]3C[C@@H](O)[C@](O)(C(=O)CO)[C@@]3(C)C[C@H](O)[C@@]12F`, for which the Potency entry is “inactive”. Same read-out and setting: then `CN(C)CC[C@@H](c1ccc(Br)cc1)c1ccccn1`, with “inactive”; and `OCCN1CCN(CCCN2c3ccccc3C=Cc3ccccc32)CC1`, with “inactive”; and `CCCN1C[C@H](CSC)C[C@@H]2c3cccc4[nH]cc(c34)C[C@H]21`, with “inactive”. On the same count and under the same terms, then `CC(=O)OCC1=C(C(=O)O)N2C(=O)[C@@H](NC(=O)Cc3cccs3)[C@H]2SC1`, with “inactive”; and `CCO/C([O-])=N/c1c[n+](N2CCOCC2)no1`, with “inactive”. Take `NC(Cc1ccc(Cl)cc1)C(=O)O` (stereo not given): the activity change, negative = cytotoxic is 28% [at 0.597 µM]. Consider `C#CCN(C)CCCOc1ccc(Cl)cc1Cl`, for which the Potency entry was “inactive”. For `CC(C)NNC(=O)c1ccncc1`, the Potency result is “inactive”.

As to `CC(=O)Oc1cc(C(C)C)c(OCCN(C)C)cc1C`, the Potency result is “inactive”.

For the molecule `COc1ccc([C@@H]2Sc3ccccc3N(CCN(C)C)C(=O)[C@@H]2OC(C)=O)cc1`, the Potency entry was “inactive”. Still for that read-out and setting: to `CC(C)(C)NCC(O)c1cc(O)cc(O)c1` (stereo not given) belongs “inactive”; to `CC1=NS(=O)(=O)c2cc(Cl)ccc2N1`, “inactive”.

`C[N+](C)(C)CCOC(=O)CCC(=O)OCC[N+](C)(C)C`: the Potency entry is “inactive”. As for `O=C(O)CP(=O)(O)O`, the Potency entry is “inactive”. Consider `Cc1nnc(SCC2=C(C(=O)O)N3C(=O)[C@@H](NC(=O)Cn4cnnn4)[C@H]3SC2)s1`, for which the Potency entry was “inactive”. As for `CCn1nc(C(=O)O)c(=O)c2cc3c(cc21)OCO3`, the Potency result is “inactive”.

Regarding `NC(=Nc1ccccc1)Nc1ccccc1`, the Potency entry was “inactive”. As for `NC(N)=NC(=O)Cc1c(Cl)cccc1Cl`, the Potency result is “inactive”. As for `CN(C)C(=O)Oc1ccc[n+](C)c1`, the Potency result was “inactive”. As for `CC(C)(Oc1ccc(CCNC(=O)c2ccc(Cl)cc2)cc1)C(=O)O`, the Potency result was “inactive”.

As for `CC(=O)[C@@]1(O)CC[C@H]2[C@@H]3CCC4=CC(=O)CC[C@]4(C)[C@H]3CC[C@@]21C`, the Potency entry was “inactive”. In the case of `Fc1ccc(C(c2ccc(F)cc2)N2CCN(C/C=C/c3ccccc3)CC2)cc1`, the Potency entry is “inactive”. Still for that read-out and setting: to `C[N+](C)(C)CCOC(N)=O` belongs “inactive”. As for `CCCCNc1ccc(C(=O)OCCN(C)C)cc1`, the Potency entry is “inactive”. Turning to `Cc1scc2c1N(C(=O)CN1CCN(C)CC1)c1ccccc1NC2=O`, the Potency result is “inactive”.

Turning to `CCC(=O)c1ccc2c(c1)N(CCCN(C)C)c1ccccc1S2`, the Potency result was “inactive”. Same read-out and setting: to `Cc1ccc(Cl)c(Nc2ccccc2C(=O)O)c1Cl` belongs “inactive”. On the same count and under the same terms, to `NC(=O)c1cn(Cc2c(F)cccc2F)nn1` belongs “inactive”; to `NC1=NCC2c3ccccc3Cc3ccccc3N12` (stereo not given), “inactive”.

`CCCNC(C)C(=O)Nc1ccccc1C` (stereo not given): the Potency result is “inactive”.

On to `CCN1CCC[C@H]1CNC(=O)c1c(O)c(Cl)cc(Cl)c1OC`, for which the Potency entry is “inactive”. As to `Nc1nc(N)c2nc(-c3ccccc3)c(N)nc2n1`, the Potency entry is “inactive”. As for `COCCc1ccc(OCC(O)CNC(C)C)cc1` (stereo not given), the Potency entry is “inactive”. In the case of `CCOC(=O)c1cnc2c(cnn2CC)c1NN=C(C)C`, the Potency result was “inactive”. Still for that read-out and setting: then `Cc1nc2sccn2c(=O)c1CCN1CCC(=C(c2ccc(F)cc2)c2ccc(F)cc2)CC1`, with “inactive”. Same read-out and setting: to `CN(C)[C@@H]1C(=O)C(C(N)=O)=C(O)[C@@]2(O)C(=O)C3=C(O)c4c(O)ccc(Cl)c4[C@@H](O)[C@H]3C[C@@H]12` belongs “inactive”. Same read-out and setting: then `NC/C=C/C(=O)O`, with “inactive”; and `NC(=O)N1c2ccccc2C=Cc2ccccc21`, with “inactive”.
